Results: PubChem BioAssay
Measured potencies and affinities stand elsewhere. Records with an inconclusive call do not appear. Activity calls are given as the source filed them.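 The calls were made as follows, unless noted: active = signal-lowering compounds whose fitted half-maximal concentration is at or below twice the top tested dose in every run; inconclusive = runs disagree, flat 30 to 70% inhibition, or poor curve fit; inactive = the rest.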

Key:
[1] = cytotoxicity in PAX8-dependent RMG-1 cells, dose response, cell-based, cherry-pick (AID 687029;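 active = signal drop whose fitted half-maximal concentration is at most twice the top valid dose, in every test run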;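 also: cells exposed to compound for 96 hours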)
[2] = cytotoxicity in IOSE-T80 ovarian epithelial cells, dose response, selectivity assay for PAX8 inhibitor project, cell-based, cherry-pick (AID 687032;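 active = fitted half-maximal concentration for viability loss no higher than twice the top valid dose, in every repeat run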;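 also: cells exposed to compound for 96 h before reading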)
[3] = inhibitors of CMV-promoter luciferase reporter, dose response, counter-screen for Pax8 inhibitor project, cell-based, HEK293, luminescence, dry powder (AID 743020);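 also: HEK293 cells stably expressing the CMV luciferase reporter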
[4] = non-specific cell cytotoxicity, dose response, cytotoxicity control for PAX8 inhibitor project, plate reader, dry powder samples (AID 743021; call rule not given here)

Measured: outcome

Cc1ccc(-c2cn3cc(C)ccc3n2)cc1
inactive: [1] | [2] | [3] | [4]

O=C(C[C@@H]1C/C=C/CC[C@H](Cc2ccc(F)cc2)C(=O)OC[C@@H](Cc2ccccc2)NC1=O)N[C@H](CO)Cc1ccccc1
inactive: [1] | [2] | [3]

CN(C)N=Nc1nc[nH]c1C(N)=O
inactive: [1] | [2] | [3] | [4]

COc1ccc(C(=O)N/N=C/c2ccc(OC)c(CN3CCN(c4ccc(F)cc4)CC3)c2)cc1
inactive: [1] | [2] | [3] | [4]

COc1ccc(-c2ccc3c(c2)[C@H]2[C@H](CCN2S(=O)(=O)c2ccc(OC)cc2)[C@H](CO)N3C)cc1
inactive: [1] | [2] | [3] | [4]

COc1ccc(NS(=O)(=O)c2ccc(N3CCCC3)c(NC(=S)Nc3ccc(SC(F)F)cc3)c2)cc1
inactive: [1] | [2] | [3] | [4]

Cc1cccc(NCc2ccc(O)c3ncccc23)c1C
inactive: [1] | [2] | [3] | [4]

Cc1ccccc1N=C1N=C(N)c2ccccc21
inactive: [1] | [2] | [3] | [4]

COc1ccc(-c2cc(-c3ccccc3)c(C#N)c(S(C)(=O)=O)n2)cc1
inactive: [1] | [2] | [3] | [4]

COC(=O)C12OCC34C(CC5C(C)=C(O)C(=O)CC5(C)C3C(O)C1O)OC(=O)C(OC(=O)C=C(C)C)C24 (stereo not drawn)
inactive: [1] | [2] | [3] | [4]

COc1cc(/C=N/NC(=O)c2ccc(CN3C(=O)c4cccc5cccc3c45)cc2)cc(OC)c1O
inactive: [1] | [2] | [3] | [4]

CC(=O)OC(C)(C)/C=C/C(=O)[C@](C)(O)C1[C@H](O)C[C@@]2(C)C3CC=C4C(C=C(O[C@@H]5O[C@H](CO)[C@@H](O)[C@H](O)[C@H]5O)C(=O)C4(C)C)[C@]3(C)C(=O)C[C@]12C (stereo partly drawn)
inactive: [1] | [2] | [3] | [4]

O=C(NCCC1CCCCN1S(=O)(=O)c1ccc(Cl)cc1)C(=O)NCc1ccncc1 (stereo not drawn)
inactive: [1] | [2] | [3] | [4]

O=C1c2c(O)ccc(O)c2C(=O)c2c(NCCNCCO)ccc(NCCNCCO)c21
inactive: [1] | [2] | [3] | [4]

C[C@@H]1CCCCO[C@@H](CN(C)Cc2ccc3c(c2)OCO3)[C@H](C)CN([C@@H](C)CO)C(=O)c2cc(NC(=O)Nc3ccc(C(F)(F)F)cc3)ccc2O1
inactive: [1] | [2] | [3] | [4]

O=C1/C(=C\c2ccc(Cl)c(Cl)c2)CN(C(=O)CCN2CCOCC2)C/C1=C/c1ccc(Cl)c(Cl)c1
inactive: [1] | [2] | [3] | [4]

C=CC(=O)N1C/C(=C/c2ccc(Cl)cc2)C(=O)/C(=C\c2ccc(Cl)cc2)C1
inactive: [1] | [2] | [3] | [4]

C=CCC[C@H](Cc1ccc(F)cc1)C(=O)OC[C@H](Cc1c[nH]c2ccccc12)NC(=O)[C@H](CC=C)CC(=O)N(CCO)Cc1ccccc1
inactive: [1] | [2] | [3] | [4]

C[C@H](CO)N1C[C@H](C)[C@H](CN(C)S(=O)(=O)c2cccc(F)c2)OCc2ccccc2-c2c(n(C)c3ccccc23)C1=O
inactive: [1] | [2] | [3] | [4]

Cn1c(CCN2CCN(c3ccccn3)CC2)nc2cc(NS(=O)(=O)c3ccc(Cl)cc3)ccc21
inactive: [1] | [2] | [3] | [4]

NC(=O)[C@H]1CC2(CC(c3cccc(NC(=O)COc4ccc(Cl)cc4)c3)=NO2)CN1C(=O)C(c1ccccc1)c1ccccc1 (stereo partly drawn)
inactive: [1] | [2] | [3] | [4]

CC(=O)c1cccc(-c2csc3ncnc(Sc4nnnn4C)c23)c1
inactive: [1] | [2] | [3] | [4]

Nc1ncnc2c(C3OC(CO)C(O)C3O)scc12 (stereo not drawn)
inactive: [1] | [2] | [3] | [4]

O=C(Nc1cccc(F)c1)N1CCCCN2[C@@H](CO)[C@H](c3ccc(C#Cc4ccccc4)cc3)[C@@H]2C1
inactive: [1] | [2] | [3] | [4]

CN(Cc1ccccc1)N=Nc1nc[nH]c1C(N)=O
inactive: [1] | [2] | [3] | [4]

FC(F)(F)c1nnc2c(Sc3ccccc3)nc3ccc(Cl)cc3n12
inactive: [1] | [2] | [3] | [4]

CC(=O)NC(CCc1ccc(Cl)c(Cl)c1)c1cccc(O)c(=O)c1 (stereo not drawn)
inactive: [1] | [2] | [3] | [4]

COc1ccc(C(=O)c2cc([N+](=O)[O-])ccc2N2CCOCC2)cc1
inactive: [1] | [2] | [3] | [4]

CCN(c1nc(N)c(C(=O)N=C(N)N)nc1Cl)C(C)C
inactive: [1] | [2] | [3] | [4]

COc1ccc(NC(=O)C(Sc2nnc(-c3ccncc3)n2-c2ccccc2C)c2ccccc2)cc1Cl (stereo not drawn)
inactive: [1] | [2] | [3] | [4]

COc1nn(-c2ccccc2)c(=O)c(Cl)c1Cl
inactive: [1] | [2] | [3] | [4]

CCSc1nc(-c2ccccc2)nc(C(Cl)Cl)n1
inactive: [1] | [2] | [3] | [4]

Cc1cc(Sc2nnc(N)s2)c2ccccc2n1
inactive: [1] | [2] | [3] | [4]

O=C(CN1C(=O)c2ccccc2S1(=O)=O)N1CCc2ccccc21
inactive: [1] | [2] | [3] | [4]

Cc1ccc(NC(=O)c2ccc([N+](=O)[O-])s2)cc1S(=O)(=O)N1CCOCC1
inactive: [1] | [2] | [3] | [4]

N#Cc1ccc(NC(=O)COC(=O)C2CCC2)cc1
inactive: [1] | [2] | [3] | [4]

O=C(NC1CC1)c1ccc2c(c1)C1C3CCC(C3)C1C(c1ccccc1)N2 (stereo not drawn)
inactive: [1] | [2] | [3] | [4]

CN(CCc1cn[nH]c1)Cc1nc(C(c2ccccc2)c2ccccc2)no1
inactive: [1] | [2] | [3] | [4]

Cc1ccc(S(=O)(=O)Nc2ccc3c(c2)C(=O)N([C@H](C)CO)C[C@H](C)[C@@H](CN(C)S(=O)(=O)c2ccc(C)cc2)OCCCC[C@H](C)O3)cc1
inactive: [1] | [2] | [3] | [4]

O=C(c1nnsc1S(=O)(=O)c1ccc(Cl)cc1)N1CCOCC1
inactive: [1] | [2] | [3] | [4]

CN(C)CCOc1ccc2c(c1)C(=O)C(=Cc1ncc([N+](=O)[O-])n1C)C2
inactive: [1] | [2] | [3] | [4]

O=C(Nc1ccc(S(=O)(=O)NC2=NCCCCC2)cc1)c1ccc([N+](=O)[O-])s1
inactive: [1] | [2] | [3] | [4]

O=C(Nc1ccc([N+](=O)[O-])cn1)c1cc(-c2cccc(Br)c2)nc2ccccc12
inactive: [1] | [2] | [3] | [4]

CC[C@@]1(O)C(=O)OCc2c1cc1n(c2=O)Cc2cc3c(CN(C)C)c(O)ccc3nc2-1
inactive: [1] | [2] | [3] | [4]

O=C(Nc1cccc(C2=NCCN2)c1)Nc1cccc(C2=NCCN2)c1
inactive: [1] | [2] | [3] | [4]

C[C@H](CO)N1C[C@H](C)[C@@H](CN(C)Cc2ccccc2)OCCCC[C@H](C)Oc2ccc(NC(=O)Nc3ccc(C(F)(F)F)cc3)cc2C1=O
inactive: [1] | [2] | [3] | [4]

O=C(Nc1nc(-c2cccs2)c(-c2cccs2)s1)C1(c2ccccc2)CC1
inactive: [1] | [2] | [3] | [4]

CC(=O)N1CCN(c2ccc(NC(=O)c3ccc([N+](=O)[O-])o3)cc2Cl)CC1
inactive: [1] | [2] | [3] | [4]

COc1cc(Cl)c(NC2=CC(=O)C(=O)c3ccccc32)c(OC)c1
inactive: [1] | [2] | [3] | [4]

O=C(C[C@@H]1C[C@H]2c3cc(NS(=O)(=O)c4ccc(F)cc4)ccc3O[C@H]2[C@@H](CO)O1)NCc1ccc(Oc2ccccc2)cc1
inactive: [1] | [2] | [3] | [4]

Cc1noc(/C=C/c2ccco2)c1S(=O)(=O)N1CCC(C(=O)NC(C)c2ccccc2)CC1 (stereo not drawn)
inactive: [1] | [2] | [3] | [4]

O=C(N/N=C/c1ccsc1)c1cc(-c2cccs2)nc2ccccc12
inactive: [1] | [2] | [3] | [4]

Cc1cccc(NC(=O)CC23CC4CC(C2)CC(n2nnc(C)n2)(C4)C3)c1
inactive: [1] | [2] | [3] | [4]

CC(C)c1ccc(/C=C(\c2nc3ccccc3[nH]2)S(=O)(=O)c2ccccc2)cc1
inactive: [1] | [2] | [3] | [4]

CCCCNC(=O)C(Sc1ccccc1)c1ccccc1 (stereo not drawn)
inactive: [1] | [2] | [3] | [4]

CCC(=O)Oc1ccc2c(C)cc(=O)oc2c1C(=O)c1ccccc1
inactive: [1] | [2] | [3] | [4]
